The text below walks through data of PubChem BioAssay (EPA / NIEHS).

Test [1] can be described thus: ATG_CRE_CIS: Attagene CIS-FACTORIAL HepG2 Assay for human cAMP Responsive Element (CRE) binding protein 3 (AID 2282926). Particulars: HepG2 CRE cis-reporter, Attagene multiplexed mRNA; actives raise or lower the signal. Put shortly: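 Human liver HepG2, transient MRTU transfection, 24 h compound exposure. Total RNA → oligo(dT) RT → PCR → 6-FAM primer extension → HpaI cut → CE. Activity called both directions vs DMSO.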

Test [2] concerns the target CCAAT/enhancer-binding protein beta (Homo sapiens) (UniProt P17676). The experiment in a line: ATG_C_EBP_CIS: Attagene CIS-FACTORIAL HepG2 Assay for human CCAAT/Enhancer Binding Protein (C/EBP) beta (AID 2282927). Particulars: HepG2 Attagene cis-factorial transcription factor reporter; actives raise or lower the signal. The procedure, abridged:
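Chemical-treated HepG2 cells (24 h) bearing cis-regulated reporter constructs were processed for total RNA, then reverse transcription, PCR amplification, fluorescent primer extension and fragment analysis; gain- and loss-of-signal were fitted against DMSO.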

Test [3] in a line: ATG_AP_1_CIS: Attagene CIS-FACTORIAL HepG2 Assay for human Activator Protein 1 (AP-1) (AID 2282931). Particulars: HepG2 Attagene cis-factorial AP-1 reporter mRNA; actives raise or lower the signal. Put shortly: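 HepG2 cells transiently transfected with cis-element-driven reporter transcription units, dosed for 24 hours. Reporter mRNA measured by RT-PCR, 6-FAM labelling, HpaI digestion and capillary electrophoresis. Bidirectional fitting against DMSO baseline.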

Test [4] is described as follows: ATG_AP_2_CIS: Attagene CIS-FACTORIAL HepG2 Assay for human Activator Protein 2 (AP-2) (AID 2282932). The following applies: HepG2 AP-2 cis-reporter, Attagene transcription factor profiling; actives raise or lower the signal. The procedure, abridged: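 Bidirectional curve fitting against DMSO was applied to reporter mRNA signals from HepG2 cells 24 h after dosing. Cis-promoter reporter units, transiently transfected, were read by RT-PCR plus capillary electrophoresis.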

Test [5] is described as follows: ATG_BRE_CIS: Attagene CIS-FACTORIAL HepG2 Assay for human Bone Morphogenetic Protein (BMP) Response Element (BRE) (AID 2282933). Particulars: HepG2 BMP response element reporter, Attagene transcription factor profiling; actives raise or lower the signal. Put shortly:
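Fluorescence-labelled reporter cDNA fragments, separated by capillary electrophoresis, gave the signal for this component of a 52-readout multiplex. HepG2 cells were transfected, exposed to chemicals for 24 h, and compared with DMSO using bidirectional fitting.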

The target in test [6] is Retinoic acid receptor alpha (Homo sapiens) (UniProt P10276). The experiment in a line: ATG_DR5_RAR_CIS: Attagene CIS-FACTORIAL HepG2 Assay for human Retinoic Acid Receptor Alpha (RARE), DR5 submotif (AID 2282934).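 On AC50: reporter responds to endogenous RAR alpha beta and gamma in HepG2 not RARA alone.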 The following applies: HepG2 Attagene cis-factorial RARE DR5 reporter, mRNA; actives raise or lower the signal. The procedure, abridged:
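Transfected HepG2 reporter cells are exposed to chemicals for 24 h. Then RNA is extracted and the DR5 element reporter transcript is measured by RT-PCR and capillary electrophoresis, with bidirectional curve fitting relative to DMSO.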

In test [7] the target is Transcription factor E2F1 (Homo sapiens) (UniProt Q01094). Description: ATG_E2F_CIS: Attagene CIS-FACTORIAL HepG2 Assay for human E2F Transcription Factor 1 (AID 2282935). Particulars: HepG2 Attagene cis-reporter, E2F reporter RNA transcripts; actives raise or lower the signal. Put shortly: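 Multiplexed cis-reporter assay: HepG2, transient transfection, 24 h dosing, mRNA quantitation by labeled RT-PCR and CE.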
Chain of Transcription factor E2F1 (Homo sapiens) (Q01094 whole entry, looked up): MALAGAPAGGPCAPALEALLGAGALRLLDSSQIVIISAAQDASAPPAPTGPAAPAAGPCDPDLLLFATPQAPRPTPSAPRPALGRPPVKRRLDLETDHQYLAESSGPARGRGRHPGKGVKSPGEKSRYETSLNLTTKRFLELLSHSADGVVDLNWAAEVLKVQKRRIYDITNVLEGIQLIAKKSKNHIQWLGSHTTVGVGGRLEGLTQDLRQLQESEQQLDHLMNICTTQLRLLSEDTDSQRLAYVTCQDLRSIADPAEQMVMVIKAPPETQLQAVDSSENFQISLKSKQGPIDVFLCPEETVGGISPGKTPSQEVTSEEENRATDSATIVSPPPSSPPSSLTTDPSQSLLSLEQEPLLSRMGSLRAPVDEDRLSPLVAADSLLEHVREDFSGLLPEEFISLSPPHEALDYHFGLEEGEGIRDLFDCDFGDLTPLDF

Test [8] is described as follows: ATG_E_Box_CIS: Attagene CIS-FACTORIAL HepG2 Assay for human Enhancer Box (E-box) (AID 2282936). The following applies: HepG2 E-box cis-reporter transcription, actives raise or lower the signal. The procedure, abridged:
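Multiplexed CIS reporter system in transiently transfected HepG2 cells measures native transcription factor activity. Reporter RNA after 24 h exposure is profiled by RT-PCR-capillary electrophoresis.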

The nature of test [9]: ATG_M_61_CIS: Attagene CIS-FACTORIAL HepG2 Assay for M61 Transcription Factor (Internal Marker) (AID 2282937). Particulars: HepG2 Attagene CIS-FACTORIAL M61 internal marker reporter; actives raise or lower the signal. Put shortly: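 HepG2 cells transiently transfected with multiplexed cis-promoter reporter units reporting endogenous transcription factor activity, measured 24 h after dosing. Reporter mRNA quantified by RT-PCR and capillary electrophoresis; bidirectional fit against DMSO baseline.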

Test [10] in a line: ATG_M_19_CIS: Attagene CIS-FACTORIAL HepG2 Assay for M19 Transcription Factor (Internal Marker) (AID 2282939). Particulars: HepG2 Attagene CIS-FACTORIAL M19 internal marker reporter; actives raise or lower the signal. Put shortly: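 HepG2, MRTU transient transfection, 24 h dosing. Total RNA → RT-PCR → 6-FAM primer extension → HpaI digest → CE fluorescence. Bidirectional curve fit, DMSO negative control.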

The nature of test [11]: ATG_ERE_CIS: Attagene CIS-FACTORIAL HepG2 Assay for Estrogen Response Element (ERE) (AID 2282940). Particulars: HepG2 ERE cis-reporter, Attagene RNA transcript; actives raise or lower the signal. The procedure, abridged:
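After a 24 h chemical treatment, RNA from reporter-transfected HepG2 cells is reverse-transcribed, PCR-amplified and fluorescently labelled. Fragments separated by capillary electrophoresis give reporter signal; DMSO serves as negative control.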

Test [12] can be described thus: ATG_Ets_CIS: Attagene CIS-FACTORIAL HepG2 Assay for human Erythroblast Transformation Specific (ETS) (AID 2282941). The following applies: HepG2 ETS cis-reporter transcription, actives raise or lower the signal. Put shortly:
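HepG2 cells transfected with multiple cis-regulated reporter units measuring endogenous ETS-driven transcription, 24 h after dosing. Reporter mRNA quantified by RT-PCR with capillary electrophoresis; bidirectional fit relative to DMSO.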

Test [13] addresses Hepatocyte nuclear factor 3-beta (Homo sapiens) (UniProt Q9Y261). The experiment in a line: ATG_FoxA2_CIS: Attagene CIS-FACTORIAL HepG2 Assay for human Forkhead box A2 (FOXA2) (AID 2282942). Particulars: HepG2 cis-reporter transcription factor activity, 24 h; actives raise or lower the signal. The procedure, abridged: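 HepG2 transiently transfected with a multiplexed cis-promoter reporter library read endogenous FOXA2 activity. After 24 h compound exposure, reporter mRNA was quantified by RT-PCR, HpaI digestion and capillary electrophoresis. Bidirectional fit against DMSO.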

The nature of test [14]: ATG_GATA_CIS: Attagene CIS-FACTORIAL HepG2 Assay for human GATA Binding Protein (AID 2282944). The following applies: HepG2 GATA cis-element reporter, Attagene multiplex mRNA; actives raise or lower the signal. The procedure, abridged:
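Cells: HepG2, transiently transfected with cis-regulated reporter transcription units. Exposure: 24 h. Detection: RT-PCR plus capillary electrophoresis of FAM-labeled fragments. Analysis: bidirectional, DMSO as baseline.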

Test [15] can be described thus: ATG_GLI_CIS: Attagene CIS-FACTORIAL HepG2 Assay for human Zinc Finger Protein GLI1 (AID 2282945). The following applies: HepG2, Attagene cis-factorial reporter mRNA, GLI element; actives raise or lower the signal. Put shortly:
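HepG2 cells transiently transfected with cis-promoter multiplexed reporter units report endogenous transcription factor activity. After 24 h chemical exposure, reporter mRNA was quantified by RT-PCR, 6-FAM labelling, HpaI digestion and capillary electrophoresis, with bidirectional fitting against DMSO.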

A short description of test [16]: ATG_DR4_LXR_CIS: Attagene CIS-FACTORIAL HepG2 Assay for human Liver X Receptor (LXR), DR4 submotif (AID 2282929). The following applies: HepG2 Attagene DR4 cis-reporter, mRNA transcription; actives raise or lower the signal. The procedure, abridged:
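HepG2 cells were transiently transfected with multiple cis-regulated reporter units and dosed for 24 hours. The DR4 reporter mRNA was quantified by RT-PCR, 6-FAM labelling and capillary electrophoresis. Bidirectional fits used DMSO as baseline.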

The target of test [17] is Aryl hydrocarbon receptor (Homo sapiens) (UniProt P35869). The experiment in a line: ATG_Ahr_CIS: Attagene CIS-FACTORIAL HepG2 Assay for human Aryl Hydrocarbon Receptor (Ahr) (AID 2282930). Particulars: HepG2 AhR cis-factorial reporter transcription; actives raise or lower the signal. Put shortly:
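Following 24 h of chemical dosing, transfected HepG2 liver cells with cis-driven reporter units were lysed for RNA; reporter mRNA was quantified via RT-PCR and capillary electrophoresis, and responses fitted bidirectionally from DMSO.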

Test [18] in a line: ATG_EGR_CIS: Attagene CIS-FACTORIAL HepG2 Assay for human Early Growth Response 1 (EGR1) (AID 2282938). Particulars: HepG2 Attagene CIS-FACTORIAL EGR reporter mRNA; actives raise or lower the signal. The procedure, abridged: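 HepG2 cells transiently transfected with cis-element-driven multiplexed reporter units, dosed for 24 h. EGR1-element reporter mRNA quantified by RT-PCR, 6-FAM labelling, HpaI digestion and capillary electrophoresis; bidirectional fit versus DMSO.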

The nature of test [19]: ATG_FoxO_CIS: Attagene CIS-FACTORIAL HepG2 Assay for human Forkhead box O (FoxO) (AID 2282943). Particulars: HepG2 Attagene cis-reporter, FoxO element, mRNA; actives raise or lower the signal. Put shortly:
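24 h chemical exposure, HepG2 with transient cis-MRTU transfection. RNA extraction, oligo(dT) RT, reporter-specific PCR, primer-extension labelling, HpaI digestion, CE fragment analysis; bidirectional fit, DMSO baseline.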

The source made the active and inactive calls. How the source made its calls: active means hit-call score of the fitted dose curve at least 0.9, where 1 is the maximum; inactive means score below 0.9.

Chain of Retinoic acid receptor alpha (Homo sapiens) (P10276 whole entry, looked up): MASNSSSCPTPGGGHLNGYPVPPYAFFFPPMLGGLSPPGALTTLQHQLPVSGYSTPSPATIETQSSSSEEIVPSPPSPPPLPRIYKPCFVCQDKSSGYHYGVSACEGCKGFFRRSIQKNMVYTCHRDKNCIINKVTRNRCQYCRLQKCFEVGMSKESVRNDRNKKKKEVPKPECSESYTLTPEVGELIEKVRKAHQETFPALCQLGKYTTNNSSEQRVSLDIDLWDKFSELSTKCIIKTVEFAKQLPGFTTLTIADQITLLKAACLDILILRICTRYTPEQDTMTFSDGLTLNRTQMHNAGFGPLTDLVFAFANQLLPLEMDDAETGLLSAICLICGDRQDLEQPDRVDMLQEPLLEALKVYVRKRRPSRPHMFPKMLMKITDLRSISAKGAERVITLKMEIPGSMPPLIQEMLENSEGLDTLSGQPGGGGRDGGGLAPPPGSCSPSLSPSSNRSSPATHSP
Chain of Hepatocyte nuclear factor 3-beta (Homo sapiens) (Q9Y261 whole entry, looked up): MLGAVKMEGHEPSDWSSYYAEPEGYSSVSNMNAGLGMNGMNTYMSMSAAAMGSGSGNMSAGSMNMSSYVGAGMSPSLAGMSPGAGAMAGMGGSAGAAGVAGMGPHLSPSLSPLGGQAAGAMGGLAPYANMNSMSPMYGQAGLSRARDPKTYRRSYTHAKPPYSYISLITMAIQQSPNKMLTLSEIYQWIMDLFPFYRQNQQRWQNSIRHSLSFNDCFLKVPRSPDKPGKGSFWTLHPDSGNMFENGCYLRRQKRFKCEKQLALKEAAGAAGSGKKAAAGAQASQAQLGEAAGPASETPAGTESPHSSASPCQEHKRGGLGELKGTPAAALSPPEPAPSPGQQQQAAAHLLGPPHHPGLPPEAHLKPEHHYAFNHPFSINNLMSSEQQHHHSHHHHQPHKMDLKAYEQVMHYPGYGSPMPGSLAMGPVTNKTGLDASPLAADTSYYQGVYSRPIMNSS
Chain of Aryl hydrocarbon receptor (Homo sapiens) (P35869 whole entry, looked up): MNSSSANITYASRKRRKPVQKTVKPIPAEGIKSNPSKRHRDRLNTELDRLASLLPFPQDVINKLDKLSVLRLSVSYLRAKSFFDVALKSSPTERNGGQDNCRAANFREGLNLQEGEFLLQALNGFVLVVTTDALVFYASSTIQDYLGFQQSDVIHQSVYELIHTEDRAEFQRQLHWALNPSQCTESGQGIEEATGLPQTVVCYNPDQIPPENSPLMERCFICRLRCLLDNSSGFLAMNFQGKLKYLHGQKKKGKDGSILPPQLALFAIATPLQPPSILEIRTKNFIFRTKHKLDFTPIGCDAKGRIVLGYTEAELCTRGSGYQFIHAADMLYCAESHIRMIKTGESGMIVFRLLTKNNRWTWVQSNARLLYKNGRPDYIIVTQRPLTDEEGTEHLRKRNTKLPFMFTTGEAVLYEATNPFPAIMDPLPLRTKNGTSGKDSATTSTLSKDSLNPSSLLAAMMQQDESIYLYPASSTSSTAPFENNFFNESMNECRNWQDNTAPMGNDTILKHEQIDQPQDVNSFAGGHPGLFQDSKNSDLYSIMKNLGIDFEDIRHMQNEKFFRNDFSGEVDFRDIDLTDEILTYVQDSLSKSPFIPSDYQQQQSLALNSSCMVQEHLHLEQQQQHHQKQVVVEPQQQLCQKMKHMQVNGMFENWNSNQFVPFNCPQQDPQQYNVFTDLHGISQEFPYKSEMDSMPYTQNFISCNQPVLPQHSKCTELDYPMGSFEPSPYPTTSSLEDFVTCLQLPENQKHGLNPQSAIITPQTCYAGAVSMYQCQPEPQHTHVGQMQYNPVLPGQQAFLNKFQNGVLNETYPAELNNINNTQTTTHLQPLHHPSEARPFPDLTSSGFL
Chain of CCAAT/enhancer-binding protein beta (Homo sapiens) (P17676 whole entry, looked up, the tested form may be a part): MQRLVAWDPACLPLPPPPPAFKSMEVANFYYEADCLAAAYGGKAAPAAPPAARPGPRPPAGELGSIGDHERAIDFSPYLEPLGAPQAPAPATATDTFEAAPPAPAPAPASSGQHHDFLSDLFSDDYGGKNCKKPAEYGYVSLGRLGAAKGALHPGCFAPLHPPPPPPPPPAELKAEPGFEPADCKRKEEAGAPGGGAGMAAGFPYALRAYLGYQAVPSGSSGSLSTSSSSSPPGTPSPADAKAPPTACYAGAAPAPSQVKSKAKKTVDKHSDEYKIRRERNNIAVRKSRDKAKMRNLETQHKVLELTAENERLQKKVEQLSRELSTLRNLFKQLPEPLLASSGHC

As for `CC(C)(c1cc(Br)c(OCCO)c(Br)c1)c1cc(Br)c(OCCO)c(Br)c1`, the AC50 in [1] is 38.7 µM (active); in test [2], 45.3 µM (active); in test [3], 36.6 µM (active); in test [4] it was 10.5 µM (active); in test [6] it was 0.22 µM (active); in test [7], 36 µM (active). The results for the AC50 in [10], in test [12] and in test [13] were 44.5 µM (active), 43.7 µM (active) and 44.2 µM (active), respectively. The outcome in [5], in [8], in [9], in [11], in test [14] and in [15] was inactive.

`ON(Cc1ccccc1)Cc1ccccc1`: the compound was called inactive in test [1], in test [2], in [16], in test [17], in [3] and in test [4]. The outcome in [5], in [6], in test [7], in [8], in test [9] and in test [18] was inactive. Also, the compound was classed as inactive in test [10], in test [11], in test [12], in test [13], in test [19] and in [14]. The call in [15] was inactive.

Consider `NC(=O)N=NC(N)=O`, for which the outcome in test [1], in test [2], in test [17], in test [3], in [4] and in test [6] was inactive. For the same compound, the call in test [7], in [8], in test [9], in test [18], in [10] and in test [11] was inactive. Moreover, the outcome in test [12], in [19], in test [14] and in [15] was inactive. In test [5], the AC50 is 35 µM (active).

In the case of `O=C(O)C(c1ccc(Cl)cc1)c1ccc(Cl)cc1`, the compound was called inactive in test [1], in test [2], in [17], in test [3], in test [4] and in [5]. The result in test [6], in test [7], in [9], in [18], in test [10] and in [13] was inactive. The compound was classed as inactive in test [19], in test [14] and in [15]. Further, the AC50 in test [11] was 2.68 µM (active).

For `CCOC(=O)CC`, the call in test [1], in test [2], in [16], in test [17], in [3] and in test [5] was inactive. The result in [6], in [7], in test [8], in test [9], in test [18] and in test [10] was inactive. The result in test [11], in test [12], in test [13], in test [19], in test [14] and in test [15] was inactive.

Take `CC1=Nc2ccc3ccccc3c2C1(C)C`: the outcome in test [1], in test [2], in test [16], in test [17], in test [4] and in test [6] was inactive. In addition, the compound was called inactive in test [7], in [8], in test [9], in test [10], in test [11] and in test [12]. For the same compound, the result in test [13], in test [19], in [14] and in [15] was inactive. The figures for the AC50 in test [3] and in test [5] were 66 µM (active) and 65.7 µM (active), respectively.

On to `Nc1ccc(Cl)cc1Cl`, for which the result in test [1], in test [2], in [16], in test [17], in [3] and in test [4] was inactive. Besides, the compound was classed as inactive in test [5], in test [6], in test [7], in test [8], in [9] and in test [18]. In addition, the compound was called inactive in [10], in test [11], in [12], in test [13], in test [19] and in test [14]. Moreover, the call in [15] was inactive.
